The results in this text go back to PubChem BioAssay (NCATS).

Results filed as inconclusive are left out. Calls of active or inactive are those of the source. The call rests on the fitted dose curve; in most records, active means well fitted curve in the direction sought with a large enough effect; inconclusive means small, poorly fitted or top-dose-only effect, or another doubt; inactive means no such curve, though single readings can be large; an effect the other way counts as inactive or inconclusive.

A short description of experiment [1]: OV-SAHO Cancer Cell Toxicity qHTS against the NCATS CANVASS Library (AID 1347348). Further: nearly all actives have a fitted effect of over 55% in size. Further: potency means the concentration at half of the fitted maximal effect. An outline of the steps: (§1)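 ATP content after 72 h treatment, detected by CellTiter-Glo luminescence (15min room-temperature development), reflects cell viability. Wells contained 1000 cells and received compounds at 11 concentrations.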
Experiment [2] in a line: U-118MG Cancer Cell Toxicity qHTS against the NCATS CANVASS Library (AID 1347351). Further: series mostly up to about 38 µM. An outline of the steps: as §1
Background: In qHTS, concentration-response curves come from the screen itself.

A short description of experiment [3]: COV-362 Cancer Cell Toxicity qHTS against the NCATS CANVASS Library (AID 1347352). Further: series mostly up to about 38 µM. Summed up: (§2)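 1000 cells/well, 4 h pre-incubation 37 °C/5% CO2; 11-pnt titration; 72 h; CellTiter-Glo 15 min RT, luminescence.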
Experiment [4] is described as follows: A2780 Cisplatin Sensitive Ovarian Cancer Cell Toxicity qHTS against the NCATS CANVASS Library (AID 1347353). Further: nearly all actives have a fitted effect of over 60% in size. An outline of the steps:
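750 cells/well, 4 h settle; 11-pt cpd titration; 72 h, 37 °C, 5% CO2; ATPLite 10 min RT; luminescence read.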

Experiment [5] is described as follows: UWB1.289-WTBRCA1 Cancer Cell Toxicity qHTS against the NCATS CANVASS Library (AID 1347354). Summed up: as §2
Experiment [6] can be described thus: KB-8-5-11 Cancer Cell Toxicity qHTS against the NCATS CANVASS Library (AID 1347364). Further: nearly all actives have a fitted effect of over 75% in size. Summed up:
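CellTiter-Glo luminescence after 72 h exposure; 500 KB-8-5-11 cells/well, DMEM/10% FBS, 37C, 5% CO2; compounds in 11-pt qHTS. Follow-up confirmation included medium with 1uM tariquidar.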

Experiment [7] is described as follows: SDT Cancer Cell Toxicity qHTS against the NCATS CANVASS Library (AID 1347365). Further: nearly all actives have a fitted effect of over 60% in size. An outline of the steps: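 Luminescent ATP read-out (CellTiterGlo) after 72 hr compound exposure of dog glioma SDT cells, 500 per well. Eleven-point titrations; bortezomib titration run alongside as control.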
A short description of experiment [8]: KB-3-1 Cancer Cell Toxicity qHTS against the NCATS CANVASS Library (AID 1347366). Further: nearly all actives have a fitted effect of over 75% in size. Summed up:
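Cytotoxicity toward KB-3-1 cells (500/well, DMEM + 10% FBS) was scored by CellTiter-Glo luminescence following 72 hr exposure at 37C, with bortezomib titrated as control.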

A short description of experiment [9]: MCF7 Cancer Cell Toxicity qHTS against the NCATS CANVASS Library (AID 1347369). An outline of the steps:
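This 72 hr qHTS scored MCF7 viability by CellTiterGlo luminescence, with 500 cells/well; bortezomib titration ran as control.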

Experiment [10] has as its target Nuclear receptor subfamily 1 group I member 3 (Homo sapiens) (UniProt Q14994). Put plainly: qHTS for Constitutive Androstane Receptor (CAR) Antagonist screened against the NCATS CANVASS Library (AID 1347372).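 Further: cells stimulated with 50 nM CITCO agonist so inhibition reflects antagonism; luciferase from CYP2B6 promoter reporter driven by hCAR in HepG2 cells; series mostly up to about 46 µM.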 An outline of the steps: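 Cells were seeded and left 4hr to attach, then received compound at 11 concentrations and 50 nM CITCO. Following 24hr incubation, fluorescence viability and luciferase luminescence were read sequentially.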

A short description of experiment [11]: qHTS for Hypoxia signaling pathway (HIF-1) antagonists against the NCATS CANVASS Library (AID 1347374). Further: nearly all actives have a fitted effect of over 60% in size. Further: potency means the concentration at half of the fitted maximal effect. An outline of the steps: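 Beta-lactamase reporter under HRE control in ME-180 cells; CoCl2 stimulus (60 uM solution as added), compounds 11-pt qHTS, 17 h 37C. CCF4 dye 2 h RT, 460/530 nm emission. CellTiter-Glo viability in same wells.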
A short description of experiment [12]: qHTS for H2AX Agonists against the NCATS CANVASS Library (AID 1347378).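 Further: phospho-H2AX S139 level in CHO-K1 lysates by TR-FRET emission ratio.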 Summed up:
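Signal is the 665/620 nm emission ratio from europium cryptate and d2 antibody pair, rising with S139-phosphorylated H2AX. CHO-K1 cells saw test agents for 3 hr at 37C; detection ran 24 hr at room temperature.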

Experiment [13] can be described thus: Cytotoxicity qHTS for assessment of Hepg2 cells membrane integrity screened against the NCATS CANVASS Library (AID 1347387). An outline of the steps: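 LDH release read by fluorescence (560 nm ex/590 nm em) after CytoTox-ONE addition and 10 min RT; signal tracks lysed cells. HepG2, 2000 cells/well, plated overnight; compound 5 hr, 37C, 5% CO2, final 0.59 nM - 46 uM, 11 points.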

Experiment [14] in a line: qHTS for activators of Nrf2/ARE signaling pathway screened against the NCATS CANVASS Library (AID 1347391). Further: nearly all actives have a fitted effect of over 60% in size. Summed up: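 HepG2 ARE-bla; cpd 11-pt qHTS, 16 h 37C/5% CO2; CCF4 substrate 2 h RT; read ex 405 / em 460 + 530 nm. Viability by CellTiter-Glo luminescence, 30 min RT.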
Experiment [15] in a line: qHTS for inhibitors of Wild type Zika virus screened against the NCATS CANVASS Library (AID 1347396).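 Further: ATP luminescence of surviving cells so rescue from viral cell killing; series mostly up to about 46 µM.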 An outline of the steps: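 Vero 766 (African green monkey) cells, 1000 per well, attached overnight, then compounds were added in an 11-point series before wild-type Zika virus infection. After 72 h at 37C, cell viability was read as CellTiter Glo luminescence.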
The nature of experiment [16]: Viability qHTS for inhibitors of the SERCaMP assay screened against the NCATS CANVASS Library (AID 1347400). Further: series mostly up to about 92 µM; nearly all actives have a fitted effect of over 70% in size. An outline of the steps: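 CellTiter-Glo luminescence readout after 48 h compound exposure (11-pnt qHTS series) of SH-SY5Y-GLuc SERCaMP MJH297 cells seeded at 1000 cells/well; bortezomib positive control.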
Experiment [17] in a line: Redox Reaction Profiling qHTS: Assay Interference Panel against the NCATS CANVASS Library (AID 1347401). An outline of the steps:
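Quantitative HTS over an 11-point series was run in HEPES pH 7.3 with 50 mM NaCl, 200 uM DTT and 5 uM resazurin. Initial and 15-min resorufin fluorescence readings were taken.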

Experiment [18] can be described thus: G06 Cancer Cell Toxicity qHTS against the NCATS CANVASS Library (AID 1347368). Further: nearly all actives have a fitted effect of over 60% in size. An outline of the steps:
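ATP luminescence (CellTiterGlo) readout of cytotoxicity. Canine G06 glioma cells, 500/well, 72 hr incubation at 37C with compounds; bortezomib titration served as control.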

Experiment [19] in a line: Tertiary RLuc qRT-PCR qHTS assay for Zika virus inhibitors (AID 1347169). Further: top concentration of the series differs between compounds; nearly all actives have a fitted effect of over 55% in size. Summed up: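 Inhibition of ZIKV-RLuc replication in Vero cells, read as Renilla luminescence 1-1.5 hrs after live-cell substrate addition, following 48-72 hrs infection at MOI 1-2 in presence of compound.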
For orientation: Real-time PCR tracks product formation cycle by cycle.

Sequence of Nuclear receptor subfamily 1 group I member 3 (Homo sapiens) (Q14994 whole entry, looked up): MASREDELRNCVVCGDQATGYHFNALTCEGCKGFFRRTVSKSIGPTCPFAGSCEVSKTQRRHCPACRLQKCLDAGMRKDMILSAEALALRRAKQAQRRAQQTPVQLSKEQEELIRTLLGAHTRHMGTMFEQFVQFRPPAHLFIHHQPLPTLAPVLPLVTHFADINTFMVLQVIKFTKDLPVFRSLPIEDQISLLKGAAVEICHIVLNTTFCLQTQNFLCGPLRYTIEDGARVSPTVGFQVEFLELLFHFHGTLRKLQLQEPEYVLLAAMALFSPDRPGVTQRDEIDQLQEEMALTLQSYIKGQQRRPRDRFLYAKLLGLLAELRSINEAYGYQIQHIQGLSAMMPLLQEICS

`O=C1c2c(O)cc(O)cc2O[C@@H](c2ccc(O)cc2)[C@@H]1c1c(O)cc(O)c2c(=O)cc(-c3ccc(O)c(O)c3)oc12`: the Potency entry in [1], in experiment [2], in experiment [3], in experiment [4], in experiment [5] and in [6] was “inactive” in each case. Besides, the Potency entry in experiment [7], in experiment [8], in [9], in experiment [10], in experiment [11] and in experiment [12] was “inactive” throughout. Moreover, the Potency result in [14], in experiment [15], in experiment [16] and in experiment [17] was “inactive” throughout. In [13], the molecule was classed as inactive.
On to `C[C@@]12CCC[C@@](C)(C(=O)O)[C@H]1C[C@@H](O)[C@]13C[C@H]4C[C@H](O[C@@]4(C)C1)[C@@H]23`, for which the Potency result in experiment [1], in [2], in experiment [3], in experiment [4], in experiment [5] and in experiment [6] was “inactive” each time. In addition, the Potency entry in [7], in experiment [8], in experiment [18], in [9], in [10] and in experiment [11] was “inactive” each time. The Potency entry in experiment [12], in experiment [14], in experiment [15], in [16] and in experiment [17] was “inactive” throughout. In addition, the molecule was called inactive in experiment [13].
Regarding `CN1C(=O)C2C(N=CN2C)N(C)C1=O` (stereo unspecified), the Potency result in [1], in experiment [3], in [4], in [5], in [6] and in [7] was “inactive” throughout. For the same molecule, the Potency result in [8], in experiment [18], in experiment [9], in experiment [10], in experiment [11] and in experiment [12] was “inactive” in each case. Besides, the Potency result in experiment [14], in [15], in [16] and in experiment [17] was “inactive” each time. Besides, the molecule was classed as inactive in experiment [13].
Turning to `C[C@@H]1C(=O)[C@]23CC[C@H]1C[C@]21O[C@H]2C(C)(C)C=CC(=O)[C@@]23COC1=O`, the Potency entry in experiment [2], in experiment [3], in experiment [4], in experiment [5], in [6] and in [7] was “inactive” each time. Also, the Potency result in experiment [8], in experiment [18], in experiment [9], in [10], in experiment [12] and in experiment [15] was “inactive” in each case. Also, the Potency entry in [16] and in experiment [17] was “inactive” throughout. Moreover, the Potency in experiment [11] is 23.6 µM (active). Moreover, the call in experiment [13] was inactive.
For the molecule `Cc1ccc(-c2nnc(Nc3ccc(S(N)(=O)=O)cc3)c3ccccc23)cc1S(=O)(=O)N1CCOCC1`, the Potency entry in experiment [19] was “inactive”.
Same read-out and setting: with `O=C(O)COc1ccc(-c2nccc3c2C(=O)N(Cc2cccc(C(F)(F)F)c2)CC(COc2ccccc2)O3)cc1` (stereo unspecified) the entry was “inactive”.
Take `Oc1ccc(/C=C2/c3cc(O)cc(O)c3C(c3ccc(O)cc3)[C@H]2c2cc(O)cc(O)c2)cc1` (stereo partly specified): the Potency in experiment [1] was 14.9 µM (active). Also, the Potency result in experiment [2], in experiment [3], in experiment [4], in experiment [6], in [7] and in experiment [18] was “inactive” each time. Also, the Potency entry in experiment [9], in [10], in experiment [11], in experiment [12], in experiment [14] and in experiment [15] was “inactive” in each case. For the same molecule, the Potency result in experiment [16] and in experiment [17] was “inactive” throughout. Besides, the call in [13] was inactive.
